Assay results as given in PubChem BioAssay (NCATS).
Where “and” joins values, the source holds several entries; their conditions need not be identical. Equal entries are not always repeated. Records with an inconclusive call do not appear. Values without a mark were called inactive. Calls of active or inactive are those of the source. Calls come from the whole dose curve; as a rule, active = well fitted cell-killing curve with a large enough effect; inconclusive = small, poorly fitted or top-dose-only effect, or effect the other way; inactive = no such curve, though single readings can be large or run the other way.

Assay: Viability qHTS for spleen associated tyrosine kinase inhibitor (SYKi) naive MV4-11 cells (AID 1963823); note: nearly all actives have a fitted effect of over 40% in size
Details: MV4-11 AML viability, CellTiter-Glo luminescence, 72 h; series mostly up to 45 µM; viability (% of control): at the top concentration
Excerpt: Department of Medicine, Hematology/Oncology
University Hospital Frankfurt, Germany.
Trials have shown promising clinical activity of the selective SYK inhibitor entospletinib in patients with high expressing HOXA9/MEIS1 acute leukemias. As the development of resistance mechanisms is a common problem in the use of targeted drugs, we performed a chemical library screen to identify drug sensitivities in SYK inhibitor resistant AML cells. […] Glucocorticoids are potent immunosuppressants which work in part by inhibiting the transcription of cytokine genes.
Described herein is a viability screen to look for activity in the SYK inhibitor naive cell line against four NCATS compound libraries (MIPE 5.0, NPC, NPACT, and Kinase) totaling 11372 compounds. Active hits were reacquired for confirmation and further secondary assay testing.
SEQUENCE No. (e.g., 1, 2, 3, etc.); […] (e.g., Cells, Incubation, Reagent, etc.); VALUE; DESCRIPTION.
1; Media; 2uL; white, solid-bottom Corning assay plate.
2; Compounds; 23nL; Echo acoustic dispenser.
3; Cell; 5uL; 500 cells per well.
4: Incubation; 72hr; 37 C, 5% CO2, 95% humidity.
5; Reagent; 3uL; CellTiter-Glo reagent (Promega).
6; Incubation; 10min; room temperature.
7; Detection; Luminescence; ViewLux plate reader (PerkinElmer).
NOTES (numbers refer to Sequence numbers above
1. Quantitative high-throughput screening (qHTS) of small molecule compounds was conducted on naive SYKi MV4-11 cell line.
2. Twenty-three nanoliter of small molecule compounds were added to each assay plates using the Echo acoustic dispenser (Beckman Coulter).
3. Cells were seeded into the assay plates at a final density of 500 cells in 5uL of media per well using the Multi-drop Combi dispenser.
4. Plates were covered with stainless steel gasketed lids and incubated for 72 hours at standard cell culture conditions.
5. Viability was assessed by adding 3uL of CellTiter-Glo detection reagent (Promega).
6. Plates were covered with gasket lids and incubated for 10 minutes at room temperature.
7. Luminescence was measured on a ViewLux plate reader (PerkinElmer).
Potency is the fitted concentration of half-maximal effect.

Structure (SMILES) | viability (% of control) | Potency
CC(C)(C)c1cc(C=O)cc(C(C)(C)C)c1O | 78.9% | 
Cn1cc(-c2cnn3c(N)c(Br)c([C@@H]4CCCNC4)nc23)cn1 |  | 0.417 µM (active)
CC1C(=O)CC2C3CCC(C(=O)O)C12CC3(C)CO (stereo not given) | 49.7% | 
CC12CCC3c4ccc(O)cc4CCC3C1CCC2OC1OC(C(=O)O)C(O)C(O)C1O (stereo not given) | 72.8% | 
N[C@@H](CC(=O)N1CCn2c(nnc2C(F)(F)F)C1)Cc1[nH]nc2c(F)c(F)ccc12 | 66.3% | 
CN(C)C(=O)COC(=O)c1cc(-c2ccc(C3CCNCC3)cc2)c2ccc(-c3ccc(C(F)(F)F)cc3)cc2c1 |  | 4.61 µM (active)
CC(N)C1CCC(C(=O)Nc2ccncc2)CC1 (stereo not given) | 65.8% | 
Clc1ccc(-c2nc3sccn3c2/C=N/OCc2ccc(Cl)c(Cl)c2)cc1 | 76.4% | 
CC1(C)CCCC2(C)C(C(=O)O)=CCC12 (stereo not given) | 53.4% | 
C=C(C(=O)O)C1CCC(C)C2CCC(=O)OC2(C)C1 (stereo not given) | 68.4% | 
CC1OC2O[C@H]3[C@@H](OCC(O)[C@H]3O)OC(=O)C34CCC(C)(C)CC3C3=CCC5C6(C)CC(O)C(OC7OC(CO)C(O)C(O)C7O[C@@H]7OC[C@H](OC(=O)CC(C)(O)CC(=O)OC1C(OC1OCC(O)C(O)C1O)C2O)[C@@H](O)[C@H]7O)C(C)(CO)C6CCC5(C)C3(C)CC4 (stereo not given in full) |  | 8.93 µM (active)
Nc1ncnc2c1nc(Cl)n2C1O[C@H](CO)[C@@H](O)[C@H]1O (stereo not given in full) |  | 0.366 µM (active)
N#CC[C@H](C1CCCC1)n1cc(-c2ncnc3[nH]ccc23)cn1 |  | 8.2 µM (active)
Nc1[nH]nc2nnc(-c3c(-c4ccccc4)nn4ccccc34)cc12 |  | 9.2 µM (active)
O=C(OC1C=C(CO)C2C(OC3OC(CO)C(O)C(O)C3O)OC=CC12O)c1ccc(O)cc1 (stereo not given) | 72.2% [at 17.3 µM] | 
O=C(O)/C=C/c1ccc(O[C@@H]2O[C@H](CO)[C@@H](O)[C@H](O)[C@H]2O)cc1 | 99.6% | 
COc1cc(C2Oc3c(O)cc(CCCO)cc3C2CO)ccc1O[C@H]1O[C@H](C)[C@@H](O)[C@H](O)[C@@H]1O (stereo not given in full) | 90.3% [at 17.3 µM] | 
CC1OC(OC2C(OC3C(O[C@H]4CC[C@@]5(C)C(CC[C@]6(C)C5CC=C5C7CC(C)(C)CC(O)[C@]7(C)CC[C@]56C)C4(C)C)OC(C(=O)O)C(O)C3O)OCC(O)C2O)C(O)C(O)C1O (stereo not given in full) | 90.6% [at 9.25 µM] | 
CCNc1cc(NC2CCC(O)CC2)nc(Nc2ccc3c(ccn3Cc3ccccc3)c2)n1 (stereo not given) |  | 8.33 µM (active)
CCCCC(O)/C=C(C)/C=C/C=C/C(=O)N1CCCC1=O (stereo not given) | 72.6% | 

Structure (SMILES) | viability (% of control) | Potency
C=C1C(=O)O[C@@H]2[C@H]3O[C@]3(C)CC/C=C(\C)CC[C@@H]12 |  | 2.35 µM (active)
COc1nc(N)nc2c1ncn2[C@@H]1O[C@H](CO)[C@@H](O)[C@@H]1O | 71.9% | 
Nc1cc(C(F)(F)F)c(-c2cc(N3CCOCC3)nc(N3CCOCC3)n2)cn1 |  | 2.06 µM (active) and 1.86 µM (active)
O=[N+]([O-])c1cccc2[nH]c(CNc3nc(N4CCOCC4)nc4c3ncn4-c3ccsc3)nc12 |  | 0.0146 µM (active)
C=CC1(C)C=C2CC[C@H]3[C@@](C)(C(=O)O)CCC[C@]3(C)C2CC1 (stereo not given in full) |  | 1.61 µM (active)
COC(=O)C1=CO[C@@H](O[C@@H]2O[C@H](CO)[C@@H](O)[C@H](O)[C@H]2O)[C@@H]2C(C)CC(=O)[C@]12O (stereo not given in full) | 80.5% [at 17.3 µM] | 
CC(=O)NC(CS)C(=O)O (stereo not given) | 90.1% | 
CONC(=O)c1ccccc1Nc1cc(Nc2cc(C)nn2C(C)C)ncc1Cl |  | 6.61 µM (active)
C[C@@H]1C/C=C/C=C\C=C\C=C\[C@H](O[C@@H]2O[C@H](C)[C@@H](O)[C@H](N)[C@@H]2O)C[C@@H]2O[C@](O)(C[C@@H](O)C[C@H]3O[C@@H]3/C=C/C(=O)O1)C[C@H](O)[C@H]2C(=O)O | 60.8% [at 17.3 µM] | 
O=S(=O)(O)CCS | 74.2% | 
CC[C@]1(O)CC2CN(CCc3c([nH]c4ccccc34)[C@@](C(=O)OC)(c3cc4c(cc3OC)N(C=O)[C@H]3[C@@](O)(C(=O)OC)[C@H](OC(C)=O)[C@]5(CC)C=CCN6CC[C@]43[C@@H]65)C2)C1 (stereo not given in full) |  | 0.0805 µM (active)
CCOC(=O)c1ccc(C#Cc2ccc3c(c2)C(C)(C)CCS3)nc1 |  | 5.25 µM (active)
CC(C)C1NC(=O)CNC(=O)C2CCCN2C(=O)C(Cc2c[nH]c3ccccc23)NC(=O)CNC(=O)C(Cc2ccc(O)cc2)NC(=O)CNC1=O (stereo not given) | 88.6% [at 17.3 µM] | 
NCc1ccc(S(N)(=O)=O)cc1 | 84.5% | 
Cc1ccccc1C(=O)Nc1ccc(C(=O)N2CCCC(N(C)C)c3ccccc32)cc1 (stereo not given) |  | 5.96 µM (active) and 2.91 µM (active)
CC1COC2(OC3CC4C5CC(O[C@@H]6O[C@H](C)[C@@H](O[C@@H]7O[C@@H](C)[C@H](O)[C@@H](O)[C@H]7O)[C@H](O)[C@H]6O)C6CC(O)CCC6(C)C5CCC4(C)C3C2C)C(O)C1 (stereo not given in full) | 100% [at 17.3 µM] | 
COc1cc(/C=C/C(=O)OC[C@H]2O[C@@H](OC3OC=C(C(=O)O)C4C(O)CC(C)(O)C34)[C@H](O)[C@@H](O)[C@@H]2O)cc(OC)c1O (stereo not given in full) | 63.4% [at 17.3 µM] | 
CCC1C(=O)N(C)c2cnc(Nc3ccc(C(=O)NC4CCC(N5CCN(CC6CC6)CC5)CC4)cc3OC)nc2N1C(C)C (stereo not given) |  | 0.0259 µM (active)
CC1CCC2(C(=O)O)CCC3(C)C(=CCC4C5(C)CCC(O)C(C)(CO)C5CCC43C)C2C1(C)O (stereo not given) | 68% [at 17.3 µM] | 
CN1CCN(CC(=O)N2c3ccccc3C(=O)Nc3cccnc32)CC1 | 98.6% [at 4.97 µM] | 
